Screening results: PubChem BioAssay, National Center for Advancing Translational Sciences (NCATS)
TRPML1 blocker = human mucolipin-1 channel inhibition; Q9GZU1; TRPML1-inducible cells, Ca2+ dye fluorescence, FDSS; hits give low values; inhibition of EC80 agonist-evoked calcium signal; activity change, negative = inhibition, % (concentration not given with the values); hit rate 0.02% among 390,000; in the data active = activity change below about -50%; inconclusive = between about -30% and that limit;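 also: stimulus is agonist 54-4 at its EC80 concentration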
Target sequence (Q9GZU1 whole entry, looked up): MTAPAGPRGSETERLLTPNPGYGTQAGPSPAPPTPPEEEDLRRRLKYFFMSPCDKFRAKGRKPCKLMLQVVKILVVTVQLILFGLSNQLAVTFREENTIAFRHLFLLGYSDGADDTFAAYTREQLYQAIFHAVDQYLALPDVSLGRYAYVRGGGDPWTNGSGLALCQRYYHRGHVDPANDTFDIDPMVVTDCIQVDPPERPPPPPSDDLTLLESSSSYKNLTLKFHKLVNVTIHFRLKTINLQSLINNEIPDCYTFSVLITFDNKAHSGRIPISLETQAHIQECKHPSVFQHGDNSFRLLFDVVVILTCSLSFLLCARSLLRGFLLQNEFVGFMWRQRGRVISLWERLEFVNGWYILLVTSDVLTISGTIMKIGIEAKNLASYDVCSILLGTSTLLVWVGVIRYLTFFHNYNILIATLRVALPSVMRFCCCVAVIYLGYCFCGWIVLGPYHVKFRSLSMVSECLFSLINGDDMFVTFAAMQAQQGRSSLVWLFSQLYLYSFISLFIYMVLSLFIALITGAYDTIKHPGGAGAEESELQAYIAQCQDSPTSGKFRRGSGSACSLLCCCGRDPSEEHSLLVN
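Calcium fluorescence in TRPML1-DL cells induced overnight with Tet: a 110 s read after compound pin addition, then a 110 s antagonist read after challenge with 54-4 at 4 uM final (EC80).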
EPAC1 antag = antagonists of human EPAC1. O95398. EPAC1 GEF assay, Rap1b-BODIPY-GDP exchange fluorescence. Potency, µM (highest dose often 115 µM), actives largely listed as inhibitors. hit rate 0.14% among 360,000. AID 720709; also: nearly all actives have a fitted effect of over 50% in size
TRPML1 ag = human mucolipin-1 channel agonism; TRPML1-expressing cells, Ca2+ dye fluorescence, FDSS; Q9GZU1; hit rate 0.12% among 410,000; activation, % (test concentration not listed); in the data active = activation above about 50%; inconclusive = mostly about 30% to 49%
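Tet-induced TRPML1-DL cells, 1,500 per well, cultured overnight, were loaded with a no-wash Ca2+ dye for 45–90 min. Calcium fluorescence was recorded on the FDSS for 110 s after compound addition, before the EC80 agonist (4 uM 54-4) was added.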
EPAC2 antagonist = antagonists of human EPAC2; EPAC2 GEF exchange of Rap1B-BODIPY-GDP, fluorescence; Potency, µM (highest dose often 114 µM), most hits filed as inhibitors; hit rate 0.18% among 360,000; AID 720708; also: nearly all actives have a fitted effect of over 45% in size
EPAC1 agonist = activates human EPAC1 exchange factor | hit rate 0.073% among 360,000 | AID 720707 | EPAC1 agonist qHTS, biochemical assay; response scale: 100% = response to 6.5 mM cAMP | Potency, µM (titrated, usually from 154 µM), hits mostly activators; also: nearly all actives have a fitted effect of over 60% in size
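Nucleotide exchange assay: 100 nM EPAC1 with 250 nM Rap1B loaded with BODIPY-GDP and 50 uM GDP, room temperature. Fluorescence (480/540 nm) read every 5 min for 30 min; signal change normalized to 6.5 mM cAMP as full agonist.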
EPAC2 agonist = EPAC2 (human) agonism; Q8WZA2; EPAC2 activation, biochemical qHTS; response scale: 100% = 6.5 mM cAMP response; Potency, µM (doses to about 154 µM), usual class: activators; hit rate 0.079% among 360,000; AID 720711; also: nearly all actives have a fitted effect of over 50% in size
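Exchange assay: 100 nM EPAC2 with 250 nM Rap1B-BODIPY-GDP and 50 uM GDP. Fluorescence (ex 480/em 540 nm) read every 5 min for 30 min at room temperature. Data normalized to 6.5 mM cAMP as agonist control.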
A number is an active result; - = inactive; ? = inconclusive; . = not tested or not shown; [ ] = remark or other dose. This is a sample that favours compounds with a hit; in the whole collection about 0.4% have one here. Unless noted, calls follow the shape of the dose curve; as a rule, active = well fitted curve in the direction sought with a large enough effect; inconclusive = small, poorly fitted or top-dose-only effect, or another doubt; inactive = no such curve, though single readings can be large; an effect the other way counts as inactive or inconclusive.

SMILES	TRPML1 blocker	EPAC1 antag	TRPML1 ag	EPAC2 antagonist	EPAC1 agonist	EPAC2 agonist
COC(=O)C1=CN(Cc2cccs2)C=C(C(=O)OC)C1c1cccc(O)c1	-	-	-	50.1µM	-	-
CCCCN(CCCC)c1ccc(C=Nc2ccc(/C=C/c3ccnc4ccccc34)cc2)cc1C	.	.	-	.	.	.
COc1cc(CCc2ccccc2)c(C(=O)O)c(O)c1CC=C(C)C	-	?	-	35.5µM	-	-
O=c1[nH]c(SCc2ccccc2F)nc2ccccc12	-	-	-	?	-	-
CCOC(=O)c1cc(-c2ccc(/C=N\n3cnnc3)o2)ccc1Cl	-	-	-	-	-	-[15.6 µM]
Cc1noc(C)c1-c1nc(CSc2ccccc2)no1	-	-	-	-	-	-
CC[C@H](C)/C=C/C1=CC2=C(Cl)C(=O)[C@@]3(C)OC(=O)C(C(=O)[C@H](C)[C@@H](C)O)=C3C2=CO1	-	50.1µM	-	?	-	-
Cc1csc(C)[n+]1CCC1CCCCC1	.	.	-	.	.	.
CCc1ccc(C=C2SC(=S)N(CCCC(=O)Nc3ccc(C(=O)O)cc3)C2=O)cc1	-	?	-	-	-	-
CN(C)c1ccc(C(=O)/C=C/c2ccccc2)cc1	-	-	-	-	-	-
C[n+]1ccc(C(c2c[nH]c3ccccc23)c2cc[n+](C)c3ccccc23)c2ccccc21	.	.	-	.	.	.
CCN(CC)c1ccc(/C=C/C(=O)c2ccc(Br)cc2)cc1	-	-	87.8	-	100µM	100µM
CC(=O)Nc1scc(-c2ccccc2)[n+]1-c1ccc(C)cc1	-	-	-	32µM	-	-
NC(=Nc1ccc(Cl)cc1)c1ccccc1	-	-	65	-	-	-
CCN(CC)c1ccc(/C=C(\C#N)C(=O)NCc2ccccc2)cc1	-	-	?	-	100µM	-
N#C/C(=C(/O)CSc1ccccn1)c1nc2ccccc2s1	-	-	-	-	-	-
CCOc1ccc2oc(C(=O)N(C)CCc3ccc(OC)c(OC)c3)c(C)c2c1	-	-	-	-	-	-
COC1=CC(=Cc2c(N)n3nc(CC(=O)N4CCOCC4)sc3nc2=O)C=C(OC)C1=O	-	-	-	-	-	-
CN(C)C=Nc1nonc1-c1ccccc1	-	-	-	?	-	-
O=C(NCCc1ccccc1)c1ccc2nc(-c3ccco3)c(-c3ccco3)nc2c1	-	?	-	-	-	-
O=C(c1cnn(-c2cccc(F)c2)c1-n1cccc1)N1CCN(c2ccccc2F)CC1	-	.	70.6	.	.	.
CNc1ccc(C=C2C=CC=C2)cc1	.	.	-	.	.	.
COc1cc2nc(N3CCOCC3)nc(NC(C)C)c2cc1OC	.	.	-	.	.	.
COc1ccccc1-c1ccc(/C=C2\C=CC(=O)O2)o1	-	-	84.3	-	-	-
O=C(/C=C/c1ccccc1)CC(O)(c1ccccc1)C(F)(F)F (configuration not stated)	-	-	-	-	-	-
SMILES	TRPML1 blocker	EPAC1 antag	TRPML1 ag	EPAC2 antagonist	EPAC1 agonist	EPAC2 agonist
C=CCN(CC=C)Cc1cc(=O)oc2cc(OC)c(Cl)cc12	-	-	-	32µM	-	-
C#Cc1ccc([C@H]2C=C(C(=O)NCc3ccccc3)O[C@@H](OCC)[C@@H]2CCCO)cc1	-	-	-	25.1µM	-	-
CC1CCCCN1C(=O)c1cnn2c1NC(=C1CC1)C=C2C(F)F (configuration not stated)	.	.	-	.	.	.
Nc1c(N2CCCC2)cc(Cl)c2nonc12	-	?	-	?	-	?
COc1ccc(/C=C2\N=C(SC)N(c3ccccc3OC)C2=O)cc1	-	-	-	18µM	-	-
CCOc1ccc2oc(C(=O)N(C)CC(=O)Nc3ccc(OCC)c(OCC)c3)c(C)c2c1	-	-	-	-	56.2µM	-
CN(C)/[N+]([O-])=N/Oc1cc(F)c([N+](=O)[O-])cc1[N+](=O)[O-]	-	.	-	.	.	.
CCc1ccc(-n2c(=O)c3cccnc3n2CC(=O)N(CC)c2cccc(C)c2)cc1	-	.	-	.	.	.
COc1ccccc1C1CN=NC12CCCc1ccccc1C2=O (configuration not stated)	-	-	-	-	-	-
C/C(=N\NC(=O)c1cc2ccccc2cc1O)c1cc2ccccc2o1	-	50.1µM	-	-	-	-
O=c1cc(CSc2nc3ccccc3c(=O)[nH]2)c2ccc(O)cc2o1	-	50.1µM	-	-	-	-
COc1cc(-c2noc(C)c2C#CCCN2C(=O)c3ccccc3C2=O)cc(OC)c1OC	.	.	-	.	.	.
O=c1cc2oc3cc(O)c(O)cc3c(-c3ccccc3[N+](=O)[O-])c-2cc1O	-	79µM	-	?	-	-
CCOC(=O)c1cc(-c2ccc(/C=C3/C(=O)N(c4ccc(C(=O)O)cc4)N=C3C)o2)ccc1Cl	-	35µM	-	-	-	-
Cc1ccccc1CSCC(=O)NC1CCCC1	-	-	-	-	-	-
CCc1ccc(/C=C2/SC(=S)N(CCCC(=O)Nc3ccccc3C(=O)O)C2=O)cc1	-	40µM	-	?	-	-
C=CCn1c(=O)/c(=C/c2ccc(C)o2)s/c1=C(/C#N)C(=O)c1ccccc1	-	-	-	-	-	100µM
O=C(COc1cccc(OC(F)F)c1)Nc1ccc(SC(F)F)cc1	-	-	-	25.1µM	-	-
O=C1c2cc([N+](=O)[O-])ccc2-c2ncccc21	-57.0	-	-	-	-	-
O=C(CCCN1C(=O)/C(=C\c2cccs2)SC1=S)NNC(=O)c1ccncc1	-	-	-	-	-	-
CCOC(=O)/C(C#N)=C(C)/C=C1\Sc2ccccc2N1CC	-	-	51.8	-	-	-
O=C(OCCF)N1CCN(/[N+]([O-])=N/Oc2ccc([N+](=O)[O-])cc2[N+](=O)[O-])CC1	-	.	-	.	.	.
CCOC(=O)CC1C(=O)NCCN1C(=O)c1cccc(C(F)(F)F)c1 (configuration not stated)	-	-	-	20µM	-	-
N#CC(C(=O)NCCc1ccccc1)c1nc2ccccc2nc1N1CCCCC1 (configuration not stated)	-	-	-	-	-	-
COc1cc2cncnc2cc1OCCCCC(N)=O	.	.	-	.	.	.
O=C(C[n+]1csc2ccccc21)c1cccc([N+](=O)[O-])c1	.	.	-	.	.	.
COc1cc(/C=N/NC(=O)C(Cc2c[nH]c3ccccc23)NC(=O)OCc2ccccc2)cc([N+](=O)[O-])c1O (configuration not stated)	-	79µM	-	-	-	-
